# Results from PubChem BioAssay AID1347416 (National Center for Advancing Translational Sciences (NCATS), 2020).
# About 1,600 (39%) of roughly 4,100 compounds were called active. About 25% were inconclusive and are not listed. The list shows a part of the results. A number with no mark means an inactive call. Calls come from the whole dose curve; as a rule, active = well fitted inhibition curve with a large enough effect; inconclusive = small, poorly fitted or top-dose-only effect; inactive = no such curve, though single readings can be large or run the other way.
# Assay: qHTS Validation assay for Inhibitors of Plasmodium falciparum Dd2 growth in vitro; note: nearly all actives have a fitted effect of over 70% in size
# Conditions: P. falciparum Dd2 in RBCs, SYBR Green growth, 72 h; series mostly up to 28.7 µM; activity change, negative = inhibition: at the top concentration
# Outline: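 P. falciparum Dd2-infected red blood cells (2.5% hematocrit, 0.3% parasitemia) grown 72 h at 37 °C under 5% O2 with compounds in a titration, 29 uM to 0.5 nM final. Growth read as SYBR Green-1 fluorescence after ~16 h lysis; artesunate 300 nM as positive control.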
# % is set by controls: 0 for no effect and ±100 for the full control effect; potency is the fitted concentration of half-maximal effect.
Compound,"activity change, negative = inhibition",Potency
COC(=O)[C@H](Cc1ccc(OC)cc1)NC(=O)[C@H]1CN(C(=O)Nc2ccccc2)CCN1C(=O)NC(C)C,-23.7%,–
CCCN1C(=O)Cc2cc(C(=O)NCc3ccc(C)c(C)c3)ccc21,-22.2%,–
O=C(c1ccccc1Cl)N1CCc2nc(-c3ccccc3)nc(-c3ccc(Cl)cc3)c2C1,5.28%,–
COc1ccc(C2CC(c3cccs3)=NN2C(=O)c2ccc(Br)o2)cc1 (configuration not stated),–,5.31 µM (active)
CN(C)c1ncnc2sc3c(c12)CCN(Cc1ccc2cc[nH]c2c1)C3,-7.09%,–
CC(C)C[C@@]12C(=O)N(c3cccc(Br)c3)C(=O)N1[C@H](c1ccc(F)cc1)[C@@H]1C(=O)N(C3CCCCC3)C(=O)[C@@H]12,–,7.5 µM (active)
Cn1nc(C(=O)NCC(=O)N2CCCCCCNC(=O)CC2c2ccccc2)c2ccccc21 (configuration not stated),–,2.11 µM (active)
O=C1COCC2(CN(Cc3ccsc3)C2)CN1Cc1cccc(OC(F)(F)F)c1,–,17.2 µM (active)
NC1=NC[C@@H](Cc2ccc(O)cc2)N1CCCCC1CCCCC1,–,4.73 µM (active)
CC(=O)Nc1ccc(/C(C)=N\NC(=O)c2ccc(-c3ccccc3)cc2)cc1,18.3%,–
COc1nccnc1NC1CCN(C(=O)Cc2ccccc2)CC1,20.1%,–
Cc1ccc(C(=O)N2CCc3cc(CNC(=O)CCc4ccccc4)ccc32)cc1,-22.1%,–
CCOC(=O)c1sc(NC(=O)C2c3ccccc3Oc3ccccc32)c(C(=O)OCC)c1C,–,2.66 µM (active)
Cc1ccccc1OCC(O)CN(Cc1ccccc1O)C1CCCCC1 (configuration not stated),–,0.119 µM (active)
Cc1cn2nc(C(=O)NCc3ccccc3Cl)cc2c(=O)[nH]1,-12.1%,–
CC(C)c1noc(-c2cccn3c(CNC(=O)COc4ccc(F)cc4)nnc23)n1,-0.867%,–
Cc1ccccc1-c1nccn2c(C3CN(Cc4ccccc4O)C3)ncc12,–,5.44 µM (active)
CC(C)(C)NC(=O)c1ccc(-c2nnc3ccc(NC(=O)C4CC4)cn23)cc1,–,9.44 µM (active)
O=S(=O)(c1ccc(F)cc1)N1CCN(C(=S)NCC2CCCO2)CC1 (configuration not stated),–,6.68 µM (active)
CCOC(=O)c1sc(NC(=O)C(C)Sc2nc(-c3ccccc3)cc(C(F)(F)F)n2)c(C(=O)OC)c1C (configuration not stated),–,2.37 µM (active)
COCCNC(=O)c1ccc(OC2CCN(C/C=C/c3ccc(F)cc3)CC2)c(Cl)c1,–,10.6 µM (active)
COc1cccc(C(=O)Nc2cccc(-c3cn4c(C)csc4n3)c2)c1OC,9.23%,–
CCOC(=O)c1cccc(NC(=O)Cn2ncc3c4ccccc4n(Cc4ccccc4)c3c2=O)c1,-0.944%,–

Compound,"activity change, negative = inhibition",Potency
O=C1C(c2ccc(C(F)(F)F)cc2)=C(Nc2ccc(Cl)cc2)c2ccccc21,–,1.5 µM (active)
COc1ccccc1CN1CCn2c(nn(-c3ccc([N+](=O)[O-])cc3)c2=O)C1,–,5.96 µM (active)
COc1ccc(-n2nc3ccc(N)cc3n2)cc1Cl,-26.8%,–
CCn1cc(C(=O)O)c(=O)c2cnc(N3CCN(C(=S)Nc4ccccc4)CC3)nc21,–,3.76 µM (active)
Cc1ccc(OCc2nc(C3CCN(C(=O)c4c5c(nc6ccccc46)CCCC5)CC3)no2)cc1,–,9.44 µM (active)
CC(C)n1nc(OC(C)(C)C(=O)NCC2CCOCC2)c2cc(CN3CCOCC3)ccc21,5.77%,–
Cc1oc2ccc(O)c(CN(C)Cc3ccccc3)c2c1C(=O)Nc1ccccc1,–,2.37 µM (active)
Oc1ccccc1C1=NN(c2ccccc2)C(c2ccccc2)C1 (configuration not stated),–,7.5 µM (active)
CN(CCn1cc(-c2nccn2C)nn1)S(C)(=O)=O,39.1%,–
CCOC(=O)N1CCN(C(=O)c2ccccc2-c2ccccc2)CC1,10.2%,–
CNC(=O)N1CCC(C2CCN(S(=O)(=O)c3cccc(C#N)c3)C2)CC1 (configuration not stated),3.64%,–
COc1cccc(-c2c(C#N)c(N)nc3c2c(C)nn3-c2ccccc2)c1O,–,1.5 µM (active)
Cc1cccc(-c2cc3nc(C)c(C)c(NCCCn4ccnc4)n3n2)c1,–,5.31 µM (active)
CC(C)C(=O)N1Cc2ccccc2CC2(CCCN(CC3CCCCC3)C2)C1 (configuration not stated),–,0.0531 µM (active)
COc1ccc(-n2nc(C(=O)NCC(=O)N3CCN(c4ccccc4OC)CC3)c3ccccc3c2=O)c(OC)c1,–,2.11 µM (active)
COc1cccc(C(=O)N2CCC(N3C[C@H](O)C[C@H]3C(=O)N3CC=C(c4ccccc4)CC3)CC2)c1,–,9.44 µM (active)
Cc1ccncc1C(=O)NCC(=O)N1CCCCCNC(=O)CC1c1ccccc1 (configuration not stated),1.1%,–
Cc1cccc(-c2cc(C3CCN(C(=O)Nc4ccccc4Cl)CC3)[nH]n2)c1,-13.2%,–
Cc1nc2c(c(-c3ccc(O)cc3)n1)CN(Cc1ccc(C(F)(F)F)cc1)CCC2,–,4.22 µM (active)
COC(=O)c1c(C(=O)OC)c(-c2ccc(C)cc2)n2c1CS(=O)(=O)C2,-1.51%,–
Cc1cccc(Oc2nc(-c3ccncc3)nc3ccccc23)c1,–,7.5 µM (active)
CC(C)(C)OC(=O)N1CCC(c2c(C(=O)NCCN3CCc4ccccc4C3)cnn2-c2ccc(F)cc2F)CC1,–,5.31 µM (active)
CN1CCc2c(sc3c2C(=O)NC(c2ccc(C(C)(C)C)cc2)N3)C1 (configuration not stated),26.9%,–

Compound,"activity change, negative = inhibition",Potency
COc1ccc(C(=O)N2CCC(n3c(C)cnc3-c3ccccc3)CC2)c(OC)c1,-11.3%,–
CCCCOc1ccc(C(=O)N/C(=C\c2cccc([N+](=O)[O-])c2)C(=O)OC(C)C)cc1,–,2.11 µM (active)
Cn1cnc(C(=O)NCC(=O)N2CCCCCNC(=O)CC2c2ccccc2)c1 (configuration not stated),4.59%,–
Cc1ccc(S(=O)(=O)N2CCC(C(=O)NC3CC3)CC2)cc1,-28%,–
COc1cc(NC(=O)Cn2c(=O)n(CC3CCCO3)c(=O)c3ccccc32)cc(OC)c1 (configuration not stated),13.1%,–
CCC(=O)C1=C(c2ccccc2)N(C(=O)CC)n2c(nnc2-c2ccccc2)S1,–,5.96 µM (active)
OC(c1cc(-c2ccc(C(F)(F)F)cc2)nc(C(F)(F)F)c1)C1CCCCN1 (configuration not stated),–,0.15 µM (active)
O=c1c(NCCc2ccccc2)c(-c2ccccc2)c1=O,-27.2%,–
O=C(c1ccc(-c2ncc3cnc(-c4ccccc4)cn23)cc1)N1CCc2cccnc21,–,17.2 µM (active)
CN(CC1CCN(CCc2ccc(Cl)cc2)CC1)C(=O)c1ccccc1C#N,-11.9%,–
CCC(=O)N1c2ccccc2CC1C(=O)NCCc1ccccc1OC (configuration not stated),-37.3%,–
COc1cccc(N2C(=O)C(CC(=O)Nc3ccccc3)N(CCc3sccc3C)C2=O)c1 (configuration not stated),21.4%,–
CC(=O)N1CCc2cc(S(=O)(=O)NC(Cc3ccccc3)C(=O)Nc3cc(C)cc(C)c3)ccc21 (configuration not stated),-21.5%,–
O=C(Nc1nc(-c2ccccn2)cs1)c1cccc(S(=O)(=O)N2CCOCC2)c1,–,5.96 µM (active)
CC(C)C(=O)OCC(=O)[C@@]12O[C@H](C3CCCCC3)O[C@@H]1C[C@H]1[C@@H]3CCC4=CC(=O)C=C[C@]4(C)[C@H]3[C@@H](O)C[C@@]12C,–,2.66 µM (active)
O=C(CCS(=O)(=O)c1cc(Br)cc2c1N(C(=O)C1CC1)CC2)N1CCN(c2cccc(Cl)c2)CC1,–,13.3 µM (active)
COc1ccccc1Cn1cc(C(=O)c2ccc(C)cc2)c(=O)c2cc(C)ccc21,-9.93%,–
Cc1ccc(NC(=O)c2c(C)oc3ccc(O)c(CN4CCCCCC4)c23)c(C)c1,–,4.73 µM (active)
CC(C)(Oc1nn(CCOc2ccccc2)c2ccccc12)C(=O)NCc1cnccn1,-20.1% [at 43.1 µM],–
O=C(/C(=C/c1ccc(Cl)cc1)c1nc2ccccc2[nH]1)c1cccs1,–,2.11 µM (active)
COc1ccc(NC(=O)c2ccc(Cl)c(S(=O)(=O)N3CCc4ccccc4C3)c2)cn1,–,7.5 µM (active)
CC(C)(C)OC(=O)N1CCC(c2c(C(=O)NCCN3CCC(Cc4ccccc4)CC3)cnn2-c2ccc(F)cc2)CC1,–,5.31 µM (active)
COc1cc(C)cc(CN2CCC(Cc3ccccc3)CC2)c1O,–,0.75 µM (active)

Compound,"activity change, negative = inhibition",Potency
O=C(NCc1ccccc1)N1CCC(c2nc(C3CCOCC3)no2)CC1,13%,–
COCCNC(=O)C[C@@H]1C[C@H]2O[C@H](CN)[C@@H](O)[C@H]2O1,18.5% [at 57.5 µM],–
Cc1cccc(NC(=O)Cn2c(C)c(C#N)c3ccccc32)c1C,–,5.96 µM (active)
COc1ccc(C(=O)Nc2ccc([C@H]3OCC(=O)N(C(C)C)[C@@H]3CO)cc2)cc1,44.9% [at 43.1 µM],–
CCNc1ncnc2sc3c(c12)CCN(Cc1ccc[nH]1)C3,-12.8%,–
COc1cnc(-c2ccccn2)nc1Sc1ccc(Cl)cc1,–,5.96 µM (active)
Cc1cc(Nc2ccccc2)nc2cc(O)ccc12,–,0.422 µM (active)
COc1ccccc1-c1ccc(CN2CCCC(c3nc4ccc(F)cc4c(=O)[nH]3)C2)cc1 (configuration not stated),–,8.41 µM (active)
CCc1cccc(-n2c(=O)c3cccnc3n2CC(=O)NCc2ccc(C)cc2)c1,–,1.68 µM (active)
COCCN1CC2(CCCN(Cc3cc(C(C)(C)C)n[nH]3)C2)CCC1=O (configuration not stated),0%,–
COC(=O)[C@@H]1Cc2ncn(C(C)C)c2CN1S(=O)(=O)c1cccc(C(F)(F)F)c1,37.8% [at 43.1 µM],–
Cc1cn2nc(C(=O)N3CCC(C(=O)NCCc4ccccc4)CC3)cc2c(=O)[nH]1,3.72%,–
COc1cccc(CNC(=O)CSc2n[nH]c(-c3ccccc3Cl)n2)c1OC,16.8%,–
CCN1CCN(C(=O)c2ccc3c(c2)N(Cc2ccccc2F)C(=O)c2ccccc2S3=O)CC1 (configuration not stated),–,0.842 µM (active)
CC1(CNc2ccccc2)COc2ccc(C(=O)NCCc3ccccc3)cc2N1 (configuration not stated),-37.5% [at 43.1 µM],–
COc1ccc(OC)c(S(=O)(=O)Nc2ccc(O)c3ccccc23)c1,–,8.41 µM (active)
Cn1cccc1CN1CCn2c(nnc2-c2ccccc2)C1,-6.66% [at 43.1 µM],–
CC(C)N1C(=O)C(CC(=O)N(C)Cc2cccnc2)=C2CCCCC21 (configuration not stated),0%,–
Nc1ncnc2c1ncn2[C@H]1O[C@@H](CNS(=O)(=O)NC(=O)c2cccc(-c3noc(-c4ccccc4F)n3)c2)[C@H](O)[C@@H]1O,5.64%,–
Cc1ccc(C)c(N2CCN(CCCNC(=O)c3cnn(-c4ccc(F)cc4)c3C3CCN(C(=O)OC(C)(C)C)CC3)CC2)c1,–,2.66 µM (active)
CCCc1nc2ccc(NC(=O)c3cccs3)cc2c(=O)n1Cc1ccc(Cl)cc1,–,8.41 µM (active)
COC(=O)c1[nH]c2cccc(Cl)c2c1NC(=O)CN1CCCCC1C (configuration not stated),-8.86%,–
Cc1ccc(S(=O)(=O)N2CCC(C(=O)NC3CCCC3)CC2)cc1Cl,-26.1%,–
